PubChem BioAssay AID1159580 (chemical genetic matrix, 2015)
“And” between values parts separate entries of the source, which are not always exact repeats. Equal entries are not always repeated. Out of some 5,500 compounds screened, about 2,000 (36%) were called active. About 18% were inconclusive and are not listed. No stated cut-off is given here; in the data, active means normalized growth mostly below about 0.91 (no sharp cut-off); inconclusive means no clear call, values can overlap the other calls; inactive means mostly above about 0.92. Some of the results follow.

Experiment: chemical genetic growth profiling, strain panel (AID 1159580);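 further: tested at 20 µM; growth read once vehicle control cultures reached saturation at 30 °C; 1 = growth at the plate median or of vehicle wells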
Conditions: S. cerevisiae deletion strains, growth OD

Measured: normalized growth

O[N+]1=CC=CCC1=S.On1ccccc1=S.[Zn]
active: locus YAL013W, strain DEP1, stronger effect = lower value 0.0588 | locus YAL021C, strain ccr4, stronger effect = lower value 0.0689 | locus YAL026C, strain drs2, stronger effect = lower value 0.0618 | locus YAL030W, strain snc1, stronger effect = lower value 0.0584 | locus YBL061C, strain skt5, stronger effect = lower value 0.0681 | locus YBR009C, strain hhf1, stronger effect = lower value 0.0728 | locus YBR021W, strain FUR4, stronger effect = lower value 0.0965 | locus YBR023C, strain chs3, stronger effect = lower value 0.0675 | locus YBR171W, strain sec66, stronger effect = lower value 0.0802 | locus YBR229C, strain ROT2, stronger effect = lower value 0.052 | locus YBR231C, strain swc5, stronger effect = lower value 0.0683 | locus YBR279W, strain paf1, stronger effect = lower value 0.0672 | locus YCL011C, strain gbp2, stronger effect = lower value 0.0581 | locus YCL016C, strain dcc1, stronger effect = lower value 0.0685 | locus YCL029C, strain bik1, stronger effect = lower value 0.0621 | locus YCL061C, strain MRC1, stronger effect = lower value 0.0686 | locus YCL069W, strain vba3, stronger effect = lower value 0.0611 | locus YCR088W, strain abp1, stronger effect = lower value 0.0601 | locus YDL005C, strain med2, stronger effect = lower value 0.081 | locus YDL035C, strain GPR1, stronger effect = lower value 0.0513 | locus YDL040C, strain nat1, stronger effect = lower value 0.061 | locus YDL074C, strain BRE1, stronger effect = lower value 0.0852 | locus YDL101C, strain DUN1, stronger effect = lower value 0.0624 | locus YDL185W, strain tfp1, stronger effect = lower value 0.0604 | locus YDL192W, strain arf1, stronger effect = lower value 0.0611 | locus YDR001C, strain nth1, stronger effect = lower value 0.0598 | locus YDR069C, strain doa4, stronger effect = lower value 0.0662 | locus YDR101C, strain arx1, stronger effect = lower value 0.0573 | locus YDR137W, strain rgp1, stronger effect = lower value 0.0942 | locus YDR150W, strain NUM1, stronger effect = lower value 0.0564 | locus YDR159W, strain sac3, stronger effect = lower value 0.104 | locus YDR162C, strain NBP2, stronger effect = lower value 0.0519 | locus YDR195W, strain ref2 0.122 | locus YDR297W, strain sur2, stronger effect = lower value 0.0587 | locus YDR318W, strain mcm21, stronger effect = lower value 0.0644 | locus YDR334W, strain swr1, stronger effect = lower value 0.0636 | locus YDR335W, strain msn5, stronger effect = lower value 0.0604 | locus YDR388W, stronger effect = lower value 0.0563 | locus YDR392W, strain spt3, stronger effect = lower value 0.102 | locus YDR502C, strain sam2, stronger effect = lower value 0.0617 | locus YEL003W, strain gim4, stronger effect = lower value 0.0591 | locus YEL037C, strain rad23, stronger effect = lower value 0.0593 | locus YEL061C, strain CIN8 (second series), stronger effect = lower value 0.0642 | locus YEL061C, strain CIN8, stronger effect = lower value 0.0538 | locus YER015W, strain faa2, stronger effect = lower value 0.0649 | locus YER016W, strain bim1, stronger effect = lower value 0.0653 | locus YER110C, stronger effect = lower value 0.0752 | locus YER111C, strain swi4, stronger effect = lower value 0.0747 | locus YER155C, strain BEM2 (second series), stronger effect = lower value 0.0952 | locus YER155C, strain BEM2, stronger effect = lower value 0.0682 | locus YER167W, strain BCK2, stronger effect = lower value 0.0543 | locus YFR010W, strain ubp6, stronger effect = lower value 0.0685 | locus YGL078C, strain dbp3, stronger effect = lower value 0.0615 | locus YGL086W, strain mad1, stronger effect = lower value 0.0569 | locus YGL167C, strain pmr1, stronger effect = lower value 0.0764 | locus YGL173C, strain kem1, stronger effect = lower value 0.0718 | locus YGL227W, strain vid30, stronger effect = lower value 0.0622 | locus YGL240W, strain doc1, stronger effect = lower value 0.0817 | locus YGL248W, strain PDE1, stronger effect = lower value 0.0522 | locus YGL253W, strain hxk2, stronger effect = lower value 0.0558 | locus YGR078C, strain PAC10, stronger effect = lower value 0.0545 | locus YGR135W, strain pre9, stronger effect = lower value 0.0622 | locus YGR252W, strain gcn5, stronger effect = lower value 0.164 | locus YHR013C, strain ard1, stronger effect = lower value 0.117 | locus YHR027C, strain rpn1, stronger effect = lower value 0.0678 | locus YHR030C, strain SLT2, stronger effect = lower value 0.0537 and 0.0956 | locus YHR079C, strain IRE1 (second series), stronger effect = lower value 0.0577 | locus YHR079C, strain IRE1, stronger effect = lower value 0.111 | locus YHR094C, strain hxt1, stronger effect = lower value 0.0579 | locus YHR129C, strain ARP1, stronger effect = lower value 0.0604 | locus YHR142W, strain chs7, stronger effect = lower value 0.0777 | locus YHR200W, strain rpn10, stronger effect = lower value 0.0589 | locus YIL066C, strain RNR3, stronger effect = lower value 0.0511 | locus YIL073C, strain SPO22, stronger effect = lower value 0.113 | locus YIL125W, strain kgd1, stronger effect = lower value 0.0608 | locus YIR030C, strain dcg1, stronger effect = lower value 0.0598 | locus YJL092W, strain hpr5, stronger effect = lower value 0.0603 | locus YJL095W, strain BCK1 (second series), stronger effect = lower value 0.0629 | locus YJL095W, strain BCK1, stronger effect = lower value 0.0641 and 0.0953 | locus YJL115W, strain asf1, stronger effect = lower value 0.0768 | locus YJL129C, strain trk1, stronger effect = lower value 0.0933 | locus YJL134W, strain LCB3, stronger effect = lower value 0.0509 | locus YJL154C, strain vps35, stronger effect = lower value 0.064 | locus YJL164C, strain tpk1, stronger effect = lower value 0.0692 | locus YJL166W, strain qcr8, stronger effect = lower value 0.0996 | locus YJL168C, strain set2, stronger effect = lower value 0.0599 | locus YJL187C, strain SWE1 (second series), stronger effect = lower value 0.0508 | locus YJL187C, strain SWE1, stronger effect = lower value 0.0629
